M1 PAM = human CHRM1 positive allosteric modulation; P11229; activation, % at 3 µM; CHO-K1 hM1, Fluo-8 calcium fluorescence, ACh EC20; 0% = ACh EC20, 100% = maximal ACh; 0.088% of 360,000 active; AID 588819; in the data active = activation above about 19%, passing the limit was not always enough
CHRM4 PAM = potentiates acetylcholine response at human M4 receptor; activation, % at 3 µM; 0.4% of 360,000 active; AID 624126; CHO-K1 hM4/Gqi5, Fluo-8 calcium fluorescence, ACh EC20; 0% = ACh EC20, 100% = maximal ACh;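 active = activation above its plate's cutoff, the mean activation of sample wells plus 3 SD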
CHRM4 agonist = agonists of human muscarinic M4 receptor (CHRM4); CHO-K1 hM4/Gqi5, Fluo-8 calcium fluorescence; vehicle 0%, full acetylcholine response 100%; activation, % at 3 µM; 0.14% of 360,000 active; AID 624127;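 active = activation above the run mean over all test wells plus 3 SD, cut at about 32% in these data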;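 also: peak over basal fluorescence ratio per well then scaled between controls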
M1 antag = human CHRM1 antagonism; P11229; CHO-K1 hM1, Fluo-8 calcium fluorescence, ACh EC80 antagonist; inhibition, % at 3 µM; 1.3% of 360,000 active;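 active = percent inhibition above its own plate's cutoff, namely the mean of that plate's compound wells plus 3 SD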;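 also: peak over basal fluorescence ratio during 140 s after agonist addition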
CHRM1 agonist = agonists of human M1 muscarinic receptor. P11229. CHO-K1 hM1, Fluo-8 calcium fluorescence, agonist mode; 0% DMSO, 100% acetylcholine EC100. 0.33% of 360,000 active. activation, % at 3 µM;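 active = activation above the run's mean compound activation plus 3 SD, cut at about 16% in these data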;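 also: peak over basal fluorescence ratio within a 140 s kinetic read after compound addition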
M4 antag = antagonists of human muscarinic M4 receptor (CHRM4) | CHO-hM4 cells, ACh EC80, Fluo-8 calcium fluorescence | 0.73% of 360,000 active | inhibition, % at 3 µM | P08173;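 active = inhibition above its plate's cutoff, the mean inhibition of sample wells plus 3 SD, cut at about 27% in these data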
Large screens that a line does not name were inactive. The list is not random: actives were taken first. Their share in the collection is about 2.2%.

COc1cc2c(cc1OC)C(c1ccccc1F)OC(=O)C2 (configuration not stated)	none
COc1ccc(C(=O)N2CCC3(CC2)NCCc2[nH]cnc23)cc1OC	none
COc1ccc(Cl)cc1S(=O)(=O)NC(C)C(=O)NCCCn1ccnc1 (configuration not stated)	none
CCOC(=O)N1CCN(C(=O)c2ccc(CS(=O)(=O)c3ccccc3OC)o2)CC1	none
CCN(CC)c1ccc(-c2nc3cnccc3n2C)cc1	M1 antag 38.6
FC(F)(F)c1cccc(NC(=S)N2CCN(c3cccc(C(F)(F)F)c3)CC2)c1	M1 antag 38
Cc1cc(C)c(NC(=O)Cn2c(=O)c3cccn3c3ccccc32)c(C)c1	none
CCCC(=O)N1CCC1(C)C(=O)Nc1ccc2nc(C)ccc2c1 (configuration not stated)	none
CCCn1c(N)c(C(=O)CN(C)CC(=O)Nc2ccccc2CC)c(=O)[nH]c1=O	none
O=S(=O)(c1ccc2c(c1)OCCO2)N1CCC(n2nnc3cc(C(F)(F)F)ccc32)CC1	M1 antag 31
COc1cc2c(cc1OC)C(c1ccc(-c3ccc(Cl)c(Cl)c3)o1)=NCC2	none
COc1ccccc1CN1CCC(CNS(=O)(=O)c2cc(-c3cc(C)no3)ccc2C)CC1	M1 antag 66.2
Cc1cc(C)c(CN2CCN(CCCn3ccc(NC(=O)OCc4ccccc4)nc3=O)CC2)c(C)c1	M1 antag 42
CC(O)(c1ccncc1)c1nc(-c2cccc(C(F)(F)F)c2)cs1 (configuration not stated)	M1 antag 30
COCCN(C(=O)COC(=O)c1ccc(C)s1)c1c(N)n(Cc2ccccc2)c(=O)[nH]c1=O	none
O=C(NO)c1ccccc1C(F)(F)F	none
CN(C)c1ccc(NC(=O)C[n+]2ccccc2)cc1	none
CNC(=O)c1ccc(NC(=O)CC2SC(N3CCCC3)=NC2=O)cc1 (configuration not stated)	CHRM4 PAM 22
OC1(C#CCCN2CCCCC2)c2ccccc2-c2ccccc21	M1 antag 99.2, M4 antag 55.5
COc1ccc(CCn2c(C(C)C)nc3c(c(=O)c4ccccc4n3C)c2=O)cc1	M1 antag 39
CC(C)NC(=O)/C(=C/c1cn(-c2ccccc2)nc1-c1cccc([N+](=O)[O-])c1)NC(=O)c1ccccc1	M4 antag 32
Cc1c(Cl)c([N+](=O)[O-])nn1CC(=O)Nc1c(C)n(C)n(-c2ccccc2)c1=O	M1 antag 28
C[C@H](CO)N1C[C@H](C)[C@@H](CN(C)C(=O)Nc2ccccc2)Oc2c(NS(=O)(=O)c3ccccc3)cccc2C1=O	none
CCCNC(=O)COC(=O)c1cc(-c2ccc(OC)cc2)nc2ccccc12	none
O=C(C1CCN(Cc2ccc(Cl)cc2)CC1)N1CCN(C(c2ccccc2)c2ccccc2)CC1	M1 antag 99, M4 antag 74
Fc1ccc(SCCc2ccncc2)cc1	none
CSc1ccc(CNc2ncc(-c3cccc([N+](=O)[O-])c3)n2C)cc1	M1 antag 65
COC(=O)c1cc2ccsc2n1Cc1cc(=O)n2ccccc2n1	M1 antag 77
CN(C)CCN(Cc1ccccc1)c1ccnc(N(C)C)c1C#N	none
CC(C)C[C@@H]1CN=C(N)N1C[C@@H]1CCCN1C[C@H](C)N1C[C@@H](Cc2ccccc2)N(CCCC2CCCC2)C1=N	M1 antag 34
COc1ccc(C(=O)CSc2ncn[nH]2)cc1OC	none
CCOCCc1nnc(NC(=O)Cc2c(F)cccc2Cl)s1	CHRM4 PAM 19
CC(C)Oc1cccc(C(=O)C2CCCN(Cc3cnc(N4CCCC4)s3)C2)c1 (configuration not stated)	none
CCCOC(=O)/C=C/c1c(C)[nH]c(=O)[nH]c1=O	none
CN(C)c1cc[n+](CC(=O)c2ccc(-c3ccccc3)cc2)cc1	M1 antag 42
Cc1ccn2c(=O)nc(SCC(=O)NCc3ccco3)nc2c1	none
